The text below walks through data of PubChem BioAssay (NCATS).

Results filed as inconclusive are left out. Values without a mark were called inactive. Activity calls are given as the source filed them. Calls follow the shape of the dose curve; as a rule, active = well fitted inhibition curve with a large enough effect; inconclusive = small, poorly fitted or top-dose-only effect; inactive = no such curve, though single readings can be large or run the other way.
Potency is read from the fitted curve at half-maximal effect.

The first test can be described thus: BET inhibitor-based combinations targeting novel dependencies in MECOM-rearranged (r) AML: MV-4-11 cell line (AID 2202233). Also: nearly all actives have a fitted effect of over 45% in size.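 As to viability, % of control: plate controls were DMSO for no effect and blank wells for full effect.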 The settings on record: MV-4-11 AML viability, CellTiter-Glo luminescence, 48 h; series mostly up to 46 µM; viability, % of control: at the top concentration. The procedure, abridged: (§1)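 First, 500 cells per well were seeded; next, drugs were pinned as 11-point doses; then plates sat 48 hr in the incubator; finally CellTiter-Glo was added and luminescence read, with AUC and Z-AUC computed.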
A general note: Cellular ATP, detected with luciferase, serves as a proxy for viable cell number.
Consider `CN(C)CC(=O)N1CCC(c2ccc(NC(=O)c3ncc(C#N)[nH]3)c(C3=CCCCC3)c2)CC1`, for which the Potency was 0.148 µM (active). In the case of `Nc1ncnc2c1ncn2[C@@H]1O[C@H](CO)C[C@H]1O`, the “viability, % of control” value was 101%. As for `Cc1ccccc1C(=O)c1ccc(Nc2ccc(Br)cc2N)cc1Cl`, the Potency was 18.6 µM (active). On the same count and under the same terms, for `Nc1nccc(Oc2ccc(NC(=O)c3c[nH]cc(-c4ccc(F)cc4)c3=O)cc2F)c1Cl` the value was 0.0372 µM (active); for `O=C(O)c1ccc(Nc2ncc3c(n2)-c2ccc(Cl)cc2C(c2c(F)cccc2F)=NC3)cc1`, 0.934 µM (active). Turning to `Nc1cccc(S(=O)(=O)N2CCCN(S(=O)(=O)c3ccc4c(c3)OCCO4)CC2)c1`, the “viability, % of control” value is 100%. For the compound `Cc1cc(C(=O)Nc2cc(Oc3ccc4nc(NC(=O)C5CC5)cn4n3)ccc2C)n(C)n1`, the Potency was 14.8 µM (active). For the compound `Cc1cnc(CNC(=O)c2c(=O)c3ccc(N4CCCN(C)CC4)nc3n3c2sc2ccccc23)cn1`, the Potency was 1.08 µM (active). Same read-out and setting: for `COc1cc2nccc(Oc3ccc(NC(=O)Nc4cc(C)on4)c(Cl)c3)c2cc1OC` the value was 1.05 µM (active).

Take `O=c1[nH]c([C@@H]2CCCN2)nc2c1oc1ccc(Cl)cc12`: the Potency was 13.2 µM (active). With `Cc1cc(SCc2sc(-c3ccc(C(F)(F)F)cc3)nc2C)ccc1OCC(=O)O`, the “viability, % of control” value was 110%. Take `CC(C)(C)Cn1c(N)nc2ccc(-c3[nH]c(C(C)(C)C)nc3-c3ccc(F)cc3)nc21`: the Potency was 18.6 µM (active). As to `COc1ccc(-c2c(-c3ccc(O)cc3O)n[nH]c2C)cc1`, the “viability, % of control” value was 7.4%.

As for `Cc1cc2c(cc1C1(c3ccc(C(=O)O)cn3)CC1)C(C)(C)CCC2(C)C`, the Potency is 0.0209 µM (active). As to `Cn1c2cc(S(C)=O)sc2c2cnn(Cc3cccc(N)c3)c(=O)c21` (stereo unspecified), the “viability, % of control” value is 102%. With `COc1cc(Nc2ncc3c(n2)-c2ccc(Cl)cc2C(c2c(F)cccc2OC)=NC3)ccc1C(=O)O`, the Potency is 0.0833 µM (active). As for `CCN(CCCOc1ccc2c(Nc3cc(CC(=O)Nc4cccc(F)c4)[nH]n3)ncnc2c1)CCOP(=O)(O)O`, the Potency is 0.372 µM (active). The same measure, in the same setting: the figure for `CC(C)(C)c1cc(NC(=O)Nc2ccc(-c3cn4c(n3)sc3cc(OCCN5CCOCC5)ccc34)cc2)no1` is 0.003 µM (active). The same measure, in the same setting: for `CN1CCN(C(=O)c2ccc3cc(CCNc4ncnc5ccc(C#N)cc45)ccc3c2)CC1` the value was 7.42 µM (active); for `CC(C)(O)CC(=O)NCCn1ccc2ncnc(Nc3ccc(Oc4cccc(C(F)(F)F)c4)c(Cl)c3)c21`, 13.2 µM (active); for `CC[C@@](C)(Nc1ccnc(-c2c[nH]c3ncccc23)n1)C(=O)NCC(F)(F)F`, 14.8 µM (active).

Regarding `CC(C)(C)Sc1c(CC(C)(C)C(=O)O)n(Cc2ccc(Cl)cc2)c2ccc(OCc3ccc4ccccc4n3)cc12`, the Potency was 26.3 µM (active).

With `Cc1ccccc1-n1nc(-c2c(-c3ccc(F)cc3)nn3c2NC[C@@H](CO)C3)ccc1=O`, the “viability, % of control” value was 50.7%. Consider `Cc1cc(F)c(C(=O)Nc2cccc(-c3nncn3C(C)C)n2)cc1-n1cnc(C2CC2)c1`, for which the Potency is 10.5 µM (active).

A short description of the next test: BET inhibitor-based combinations targeting novel dependencies in MECOM-rearranged (r) AML: HNT-34 cell line (AID 2202234). Also: nearly all actives have a fitted effect of over 35% in size.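 As to viability (% of control): plate controls were vehicle wells for no effect and cell-free wells for full effect.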 The settings on record: HNT-34 AML viability, CellTiter-Glo luminescence, 48 h; series mostly up to 46 µM; viability (% of control): at the top concentration. The essentials:
as §1
For the compound `CN(C)CC(=O)N1CCC(c2ccc(NC(=O)c3ncc(C#N)[nH]3)c(C3=CCCCC3)c2)CC1`, the Potency was 10.5 µM (active). Same read-out and setting: for `Cc1ccccc1C(=O)c1ccc(Nc2ccc(Br)cc2N)cc1Cl` the value was 23.5 µM (active).

On to `CC[C@H](NC(=O)[C@H](CS(=O)(=O)CC1CC1)N[C@@H](c1ccc(F)cc1)C(F)(F)F)C(=O)C(=O)NC1CC1`, for which the “viability (% of control)” value was 93.6%. Take `Cc1cc(C(=O)Nc2cc(Oc3ccc4nc(NC(=O)C5CC5)cn4n3)ccc2C)n(C)n1`: the Potency is 1.32 µM (active). As for `COc1cc2nccc(Oc3ccc(NC(=O)Nc4cc(C)on4)c(Cl)c3)c2cc1OC`, the Potency is 0.209 µM (active). Consider `Cc1cc(SCc2sc(-c3ccc(C(F)(F)F)cc3)nc2C)ccc1OCC(=O)O`, for which the “viability (% of control)” value is 95.7%. Take `CC(C)(C)Cn1c(N)nc2ccc(-c3[nH]c(C(C)(C)C)nc3-c3ccc(F)cc3)nc21`: the Potency is 23.5 µM (active). Consider `C[C@@H]1CCN(C(=O)N2CCCC2)C[C@@H]1N(C)c1ncnc2[nH]ccc12`, for which the Potency was 16.6 µM (active). `Cc1cc2c(cc1C1(c3ccc(C(=O)O)cn3)CC1)C(C)(C)CCC2(C)C`: the “viability (% of control)” value is 109%.

For `Cn1c2cc(S(C)=O)sc2c2cnn(Cc3cccc(N)c3)c(=O)c21` (stereo unspecified), the “viability (% of control)” value was 90.5%.

Regarding `COc1cc(Nc2ncc3c(n2)-c2ccc(Cl)cc2C(c2c(F)cccc2OC)=NC3)ccc1C(=O)O`, the Potency is 1.18 µM (active). Take `O=C(NC[C@H](O)CN1CCc2ccccc2C1)c1ccnc(NC2CCC2)c1`: the “viability (% of control)” value was 111%. As to `COc1cc(F)c(F)c(Nc2ccc(I)cc2F)c1NS(=O)(=O)C1(C[C@H](O)CO)CC1`, the Potency is 1.32 µM (active).

With `CN(NC(=O)CC(=O)NN(C)C(=S)c1ccccc1)C(=S)c1ccccc1`, the Potency is 0.0148 µM (active). `CCCCCN(CCC12CC3CC(CC(C3)C1)C2)C(=O)NCCCc1ccncc1`: the Potency was 16.6 µM (active). As to `CC(C)(O)CC(=O)NCCn1ccc2ncnc(Nc3ccc(Oc4cccc(C(F)(F)F)c4)c(Cl)c3)c21`, the Potency was 14.8 µM (active). As for `CC[C@@](C)(Nc1ccnc(-c2c[nH]c3ncccc23)n1)C(=O)NCC(F)(F)F`, the Potency was 14.8 µM (active). Same read-out and setting: for `CC(C)(C)Sc1c(CC(C)(C)C(=O)O)n(Cc2ccc(Cl)cc2)c2ccc(OCc3ccc4ccccc4n3)cc12` the value was 26.3 µM (active); for `CNC(=O)c1cccc2cc(Oc3ccnc4cc(OCC5(N)CC5)c(OC)cc34)ccc12`, 16.6 µM (active). Consider `Cc1ccccc1-n1nc(-c2c(-c3ccc(F)cc3)nn3c2NC[C@@H](CO)C3)ccc1=O`, for which the “viability (% of control)” value is 97.2%. Consider `CC1(C)CN(C(=O)c2ccc(-c3cccc4nc(NC(=O)C5CC5)nn34)cc2)C1`, for which the Potency is 18.6 µM (active).

On to `Cc1cc(F)c(C(=O)Nc2cccc(-c3nncn3C(C)C)n2)cc1-n1cnc(C2CC2)c1`, for which the Potency is 20.9 µM (active).
